Experimental data from ChEMBL document CHEMBL3988442, “University of Dundee, Small-Polar-MMV Screening Library” (2021).
For some of these results: Measured potencies and affinities stand elsewhere.

Key:
Parameters in all cases: scale not given: direction of the effect not stated beside the values
[1] = molecular target: Protein translocase subunit SecA (Escherichia coli (strain K12)) (UniProt P10408); assay: Assay to Identify E. coli SecA ATPase Inhibitors; assay type: functional; conditions: 30 µM
Protein translocase subunit SecA (Escherichia coli (strain K12)), sequence (P10408 whole entry): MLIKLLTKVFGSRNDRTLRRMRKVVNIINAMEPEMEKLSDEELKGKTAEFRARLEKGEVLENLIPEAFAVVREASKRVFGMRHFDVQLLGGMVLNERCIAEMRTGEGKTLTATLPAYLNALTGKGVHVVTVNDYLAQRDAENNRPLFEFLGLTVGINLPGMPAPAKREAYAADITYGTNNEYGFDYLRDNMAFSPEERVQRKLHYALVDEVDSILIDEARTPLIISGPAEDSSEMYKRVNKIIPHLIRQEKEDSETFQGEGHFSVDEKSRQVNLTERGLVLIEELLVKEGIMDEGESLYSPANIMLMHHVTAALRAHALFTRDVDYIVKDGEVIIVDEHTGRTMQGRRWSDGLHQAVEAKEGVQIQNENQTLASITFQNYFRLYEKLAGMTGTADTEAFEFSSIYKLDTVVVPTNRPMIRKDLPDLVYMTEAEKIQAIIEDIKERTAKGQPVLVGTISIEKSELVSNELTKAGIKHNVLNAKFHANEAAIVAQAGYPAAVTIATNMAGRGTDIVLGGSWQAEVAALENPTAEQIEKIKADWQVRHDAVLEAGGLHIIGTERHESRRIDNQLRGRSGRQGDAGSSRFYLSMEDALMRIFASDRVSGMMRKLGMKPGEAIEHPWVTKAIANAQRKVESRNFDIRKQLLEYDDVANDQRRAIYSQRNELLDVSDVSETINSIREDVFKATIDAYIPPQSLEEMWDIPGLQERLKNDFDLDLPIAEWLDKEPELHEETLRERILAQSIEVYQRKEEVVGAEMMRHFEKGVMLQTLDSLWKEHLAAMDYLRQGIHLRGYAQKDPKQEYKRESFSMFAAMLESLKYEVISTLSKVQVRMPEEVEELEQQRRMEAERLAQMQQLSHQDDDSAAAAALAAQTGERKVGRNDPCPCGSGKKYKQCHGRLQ

[2] = molecular target: T1, Ubiquitin-activating enzyme e1, putative (Leishmania donovani (strain BPK282A1)) (UniProt E9BSI1); assay: Leishmania donovani Ubiquitin Activating Enzyme (LdE1); assay type: functional; conditions: 30 µM
T1 sequence (whole entry): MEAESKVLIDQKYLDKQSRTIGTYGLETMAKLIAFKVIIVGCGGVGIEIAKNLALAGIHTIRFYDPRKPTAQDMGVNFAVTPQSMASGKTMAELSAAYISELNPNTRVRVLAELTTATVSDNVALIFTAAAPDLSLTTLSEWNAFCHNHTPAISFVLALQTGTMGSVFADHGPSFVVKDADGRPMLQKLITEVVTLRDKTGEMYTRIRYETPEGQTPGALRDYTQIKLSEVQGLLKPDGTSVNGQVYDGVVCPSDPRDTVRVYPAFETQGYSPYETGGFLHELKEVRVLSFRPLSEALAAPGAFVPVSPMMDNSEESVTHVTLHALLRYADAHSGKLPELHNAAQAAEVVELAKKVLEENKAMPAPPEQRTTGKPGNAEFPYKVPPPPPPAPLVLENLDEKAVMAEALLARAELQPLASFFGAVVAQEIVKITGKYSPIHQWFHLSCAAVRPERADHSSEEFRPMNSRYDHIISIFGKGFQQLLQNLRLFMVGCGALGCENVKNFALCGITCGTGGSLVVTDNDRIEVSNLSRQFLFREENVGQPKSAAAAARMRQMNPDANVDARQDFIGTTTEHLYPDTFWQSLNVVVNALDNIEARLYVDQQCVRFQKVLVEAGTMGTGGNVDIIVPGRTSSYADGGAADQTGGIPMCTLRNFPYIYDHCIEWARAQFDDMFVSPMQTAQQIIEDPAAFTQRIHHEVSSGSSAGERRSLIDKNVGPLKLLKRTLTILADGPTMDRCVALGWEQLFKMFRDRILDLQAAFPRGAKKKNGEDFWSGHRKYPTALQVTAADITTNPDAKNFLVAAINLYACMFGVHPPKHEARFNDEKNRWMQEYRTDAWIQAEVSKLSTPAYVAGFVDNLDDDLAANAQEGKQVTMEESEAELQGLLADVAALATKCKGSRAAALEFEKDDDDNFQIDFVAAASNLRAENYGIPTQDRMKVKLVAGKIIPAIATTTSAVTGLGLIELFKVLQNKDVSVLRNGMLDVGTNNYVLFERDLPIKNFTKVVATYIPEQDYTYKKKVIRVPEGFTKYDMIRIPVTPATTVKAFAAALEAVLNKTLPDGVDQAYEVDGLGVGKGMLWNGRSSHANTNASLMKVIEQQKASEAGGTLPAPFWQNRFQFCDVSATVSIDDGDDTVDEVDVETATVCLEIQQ

[3] = molecular target: AMP-activated protein kinase, AMPK (Homo sapiens) (UniProt P54646+O43741+P54619+Q9UGJ0+Q9Y478+Q13131+Q9UGI9); assay: AMP-dependent Kinase enzyme assay. An in vitro enzyme assay that detects ADP turnover that is directly proportional to AMPK activity. This uses naive AMPK that is activated during the assay with MK-8722; assay type: functional; conditions: 30 µM
[4] = molecular target: Sialic acid-binding Ig-like lectin 9 (Homo sapiens) (UniProt Q9Y336); assay: Hs-Siglec9 ALPHAscreen SOP 20170721; conditions: 10 µM
Sialic acid-binding Ig-like lectin 9 (Homo sapiens), sequence (Q9Y336 whole entry): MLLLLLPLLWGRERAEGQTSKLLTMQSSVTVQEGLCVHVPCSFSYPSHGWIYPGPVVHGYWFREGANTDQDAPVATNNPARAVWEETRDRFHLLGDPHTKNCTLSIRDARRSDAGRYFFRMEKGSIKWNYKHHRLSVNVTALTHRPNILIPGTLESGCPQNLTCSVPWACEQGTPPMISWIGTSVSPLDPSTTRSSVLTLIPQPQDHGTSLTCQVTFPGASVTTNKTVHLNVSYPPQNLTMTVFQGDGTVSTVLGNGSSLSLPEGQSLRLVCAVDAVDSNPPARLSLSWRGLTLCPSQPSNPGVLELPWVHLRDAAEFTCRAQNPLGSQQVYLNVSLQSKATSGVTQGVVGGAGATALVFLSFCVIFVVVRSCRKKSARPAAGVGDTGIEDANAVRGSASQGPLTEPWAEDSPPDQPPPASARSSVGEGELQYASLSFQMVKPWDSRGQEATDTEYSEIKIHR

[5] = test system: Trypanosoma cruzi; assay: Trypanosoma cruzi phosphomannomutase and mannose-1-phosphate guanylyltransferase assay; assay type: functional; conditions: 10 µM
[6] = molecular target: T2, Arginase-2, mitochondrial (Homo sapiens) (UniProt P78540); assay: in vitro enzyme assay to detect the production of urea directly proportional to the activity of Arginase II; assay type: functional; conditions: 33.3 µM; note: in the data most compounds retested in dose-response had high values
T2 sequence (whole entry): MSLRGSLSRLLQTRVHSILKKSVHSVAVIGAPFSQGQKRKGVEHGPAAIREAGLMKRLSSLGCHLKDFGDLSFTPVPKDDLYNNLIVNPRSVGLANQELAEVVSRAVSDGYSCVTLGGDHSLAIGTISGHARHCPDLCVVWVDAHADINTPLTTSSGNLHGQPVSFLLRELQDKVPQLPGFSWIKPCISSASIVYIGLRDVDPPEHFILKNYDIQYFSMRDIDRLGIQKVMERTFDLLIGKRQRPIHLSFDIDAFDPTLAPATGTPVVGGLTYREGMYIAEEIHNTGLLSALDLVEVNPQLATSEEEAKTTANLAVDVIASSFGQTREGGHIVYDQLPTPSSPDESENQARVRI

[7] = molecular target: T3, Proteasome subunit beta (Trypanosoma cruzi) (UniProt O96673); assay: Trypanosoma cruzi proteasome chymotrypsin-like activity (TcProtChymo) assay.; note: in the data most compounds retested in dose-response had high values; assay type: functional; conditions: 9.37 µM
T3 sequence (whole entry): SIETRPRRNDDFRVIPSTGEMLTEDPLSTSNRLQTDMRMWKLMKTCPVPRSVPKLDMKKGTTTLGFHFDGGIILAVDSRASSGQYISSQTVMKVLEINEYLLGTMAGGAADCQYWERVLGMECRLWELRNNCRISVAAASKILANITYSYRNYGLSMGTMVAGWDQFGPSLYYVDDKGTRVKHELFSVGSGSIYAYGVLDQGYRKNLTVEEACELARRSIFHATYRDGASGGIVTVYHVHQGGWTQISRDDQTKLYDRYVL

[8] = species: Homo sapiens; assay: To identify inhibition of the IFN signalling (Jak-Stat) pathway via expression of an eGFP reporter gene under the control of an IFN-stimulated response element (ISRE) containing MxA promoter.; assay type: functional; conditions: 30 µM
[9] = molecular target: T4, Tyrosyl-tRNA synthetase, putative (Trypanosoma cruzi (strain CL Brener)) (UniProt Q4DSP6); assay: Trypanosoma cruzi tyrosyl tRNA synthetase (TcYRS) _High Tyrosine SOP; assay type: functional; conditions: 30 µM; note: in the data most compounds retested in dose-response had high values
T4 sequence (whole entry): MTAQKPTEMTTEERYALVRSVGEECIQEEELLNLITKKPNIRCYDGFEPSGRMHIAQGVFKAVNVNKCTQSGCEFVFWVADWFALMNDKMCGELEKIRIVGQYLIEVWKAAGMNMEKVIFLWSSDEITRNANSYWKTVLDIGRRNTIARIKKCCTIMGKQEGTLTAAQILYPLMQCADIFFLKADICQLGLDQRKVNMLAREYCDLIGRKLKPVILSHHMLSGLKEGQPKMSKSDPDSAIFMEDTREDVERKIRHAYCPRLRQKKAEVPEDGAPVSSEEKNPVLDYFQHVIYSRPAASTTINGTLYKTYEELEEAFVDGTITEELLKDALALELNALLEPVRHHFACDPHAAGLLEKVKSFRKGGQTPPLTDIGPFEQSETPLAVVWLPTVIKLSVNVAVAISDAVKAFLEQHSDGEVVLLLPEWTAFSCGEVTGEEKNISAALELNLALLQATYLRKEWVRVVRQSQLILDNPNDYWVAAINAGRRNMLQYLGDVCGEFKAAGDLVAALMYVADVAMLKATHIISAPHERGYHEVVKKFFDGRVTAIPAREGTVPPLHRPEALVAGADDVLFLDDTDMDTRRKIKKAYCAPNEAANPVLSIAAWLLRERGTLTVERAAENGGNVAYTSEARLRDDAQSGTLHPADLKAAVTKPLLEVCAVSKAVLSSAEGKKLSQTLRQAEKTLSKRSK

[10] = molecular target: T4, Tyrosyl-tRNA synthetase, putative (Trypanosoma cruzi (strain CL Brener)); assay: Trypanosoma cruzi tyrosyl tRNA synthetase (TcYRS) SOP; assay type: functional; conditions: 30 µM
[11] = molecular target: Chromo domain-containing protein 1 (Saccharomyces cerevisiae (strain ATCC 204508 / S288c) (Baker's yeast)) (UniProt P32657); assay: ScCHD-1 Enzyme Inhibition Assay; assay type: functional; conditions: 30 µM; note: in the data most compounds retested in dose-response had high values
Chromo domain-containing protein 1 (Saccharomyces cerevisiae (strain ATCC 204508 / S288c) (Baker's yeast)), sequence (P32657 whole entry, the tested form may be a part): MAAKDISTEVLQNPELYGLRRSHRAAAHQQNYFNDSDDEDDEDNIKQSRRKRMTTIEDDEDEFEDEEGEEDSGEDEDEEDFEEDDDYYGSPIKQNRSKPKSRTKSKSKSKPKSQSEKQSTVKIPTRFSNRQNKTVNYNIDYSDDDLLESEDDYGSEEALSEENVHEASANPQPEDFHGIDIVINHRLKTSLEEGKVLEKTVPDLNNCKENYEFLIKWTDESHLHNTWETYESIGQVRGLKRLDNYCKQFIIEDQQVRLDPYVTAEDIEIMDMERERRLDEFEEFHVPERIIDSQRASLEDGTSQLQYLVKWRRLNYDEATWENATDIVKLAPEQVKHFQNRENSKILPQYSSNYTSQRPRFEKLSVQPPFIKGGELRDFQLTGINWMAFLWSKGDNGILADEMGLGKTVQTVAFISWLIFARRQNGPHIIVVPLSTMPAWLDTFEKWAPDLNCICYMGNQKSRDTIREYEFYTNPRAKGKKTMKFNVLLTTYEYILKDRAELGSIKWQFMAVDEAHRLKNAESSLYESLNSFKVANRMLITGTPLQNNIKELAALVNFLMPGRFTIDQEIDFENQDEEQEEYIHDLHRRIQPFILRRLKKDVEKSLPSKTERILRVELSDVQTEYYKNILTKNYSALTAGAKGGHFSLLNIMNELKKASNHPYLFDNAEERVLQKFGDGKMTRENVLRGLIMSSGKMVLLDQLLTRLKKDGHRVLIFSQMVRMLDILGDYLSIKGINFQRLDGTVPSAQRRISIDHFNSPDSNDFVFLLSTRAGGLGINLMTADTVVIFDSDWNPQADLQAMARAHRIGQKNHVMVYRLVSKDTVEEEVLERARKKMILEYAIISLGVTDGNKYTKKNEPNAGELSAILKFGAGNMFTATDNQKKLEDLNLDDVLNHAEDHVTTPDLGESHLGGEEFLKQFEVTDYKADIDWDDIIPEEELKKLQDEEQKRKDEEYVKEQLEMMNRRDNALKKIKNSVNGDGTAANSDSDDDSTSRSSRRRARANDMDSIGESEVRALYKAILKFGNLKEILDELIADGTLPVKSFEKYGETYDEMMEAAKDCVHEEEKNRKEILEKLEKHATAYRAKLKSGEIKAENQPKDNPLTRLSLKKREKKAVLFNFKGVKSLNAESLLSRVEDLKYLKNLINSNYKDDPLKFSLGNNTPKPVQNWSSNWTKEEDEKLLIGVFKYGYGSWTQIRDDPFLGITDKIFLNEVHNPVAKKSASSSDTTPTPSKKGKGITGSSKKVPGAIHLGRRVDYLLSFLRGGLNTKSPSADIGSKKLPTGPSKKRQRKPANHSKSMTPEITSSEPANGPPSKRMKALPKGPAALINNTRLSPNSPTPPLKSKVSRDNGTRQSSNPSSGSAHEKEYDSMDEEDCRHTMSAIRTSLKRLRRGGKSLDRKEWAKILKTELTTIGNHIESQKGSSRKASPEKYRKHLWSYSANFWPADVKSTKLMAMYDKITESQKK

Row | Structure (SMILES) | Percent Effect [1] [%] | Percent Effect [2] [%] | Percent Effect [3] [%] | Percent Effect [4] [%] | Percent Effect [5] [%] | Percent Effect [6] [%] | Percent Effect [7] [%] | Percent Effect [8] [%] | Percent Effect [9] [%] | Percent Effect [10] [%] | Percent Effect [11] [%]
1 | O=C(c1ccc(Cl)cc1)N1CCCn2nnc(Cn3cccn3)c2C1 | -2.51 | 16.2 | 3.45 | 15.3 | 4.2 | 8.19 | 16.6 | 8.78 | 5.38 | 16.1 | -7.62
2 | COCc1ccccc1C(=O)N1CCCC(n2nc(C)cc2C)C1 (stereo unspecified) | -3.82 | 5.06 | -3.09 | 3.7 | 4.06 | -6.08 | 4.67 | -9.14 | 4.43 | 3.8 | -4.28
3 | CCN(C1CCS(=O)(=O)C1)S(=O)(=O)c1cccc2cc(C)cnc12 (stereo unspecified) | -4.6 | 21.1 | 5.96 | -4.93 | -4.01 | 3.96 | 4.99 | 14.3 | 6.4 | 18.5 | -6.57
4 | CCCC(=O)NCc1cc(Br)c(OC)c(OC)c1 | -2.9 | 8 | -3.19 | 14.4 | 6.72 | 15.6 | 5.41 | 25.5 | 2.73 | 13.6 | -8.52
5 | CCN(CC1CCCO1)C(=O)Nc1ccc(F)cc1OC (stereo unspecified) | -3.45 | 17.7 | -6.96 | 10.6 | 6.14 | 3.8 | 4.5 | -28.1 | 4.43 | 16.5 | -7.51
6 | Cc1noc(CCCC(=O)NC(C)c2cn(-c3ccccc3)nn2)n1 (stereo unspecified) | -1.64 | 0 | 3.68 | 6.5 | 6.58 | 1.15 | 6.35 | -19.3 | 2.45 | 4.88 | -6.39
7 | CN(C)C(=O)NC[C@H]1OC[C@@H]2CCN(Cc3ccoc3)C[C@@H]21 | 2.83 | 2.67 | 24.1 | -3.37 | -5.41 | -66.8 | 8.38 | 36.1 | 3.12 | 10 | -4.56
8 | CC(=O)c1cn(CCC(=O)NCCC(=O)O)c2ccccc12 | 0.0873 | 9.33 | 1.48 | 3.5 | -3.14 | -6.16 | 15.5 | 0.418 | 9.52 | 17.9 | -3.67
9 | Cc1cnn(CC2CCCN2C(=O)c2ccc3cc[nH]c3c2)c1 (stereo unspecified) | -1.42 | 1.27 | 3.59 | 1.53 | -1.33 | 1.5 | 2.4 | 13.8 | 0 | 5.06 | -8.72
10 | O=C(c1ccc(Br)o1)N1CCCC(n2cncn2)C1 (stereo unspecified) | -5.45 | -1.39 | 0.96 | -6.28 | -3.6 | -2.21 | 4.04 | 7.55 | 0 | 2.56 | 1.43
11 | CC(C)c1nccn1-c1cccc(C2CCN(C)CC2)n1 | -4.43 | 9.46 | 4.91 | -4.03 | 4.54 | -5.8 | 14.2 | 0.127 | 1.07 | 6.49 | -24.6
